# In all, about 5,800 sequences were measured (“enrichment r”: median about 0.68, highest 2% from about 11 on). What follows is part of a selection rich in the highest values, with near analogues and random picks from the rest.
# T1: UNK ZnF1-6 (called full-length) (human, UniProt Q9C0B0 30-357)
# T1 sequence: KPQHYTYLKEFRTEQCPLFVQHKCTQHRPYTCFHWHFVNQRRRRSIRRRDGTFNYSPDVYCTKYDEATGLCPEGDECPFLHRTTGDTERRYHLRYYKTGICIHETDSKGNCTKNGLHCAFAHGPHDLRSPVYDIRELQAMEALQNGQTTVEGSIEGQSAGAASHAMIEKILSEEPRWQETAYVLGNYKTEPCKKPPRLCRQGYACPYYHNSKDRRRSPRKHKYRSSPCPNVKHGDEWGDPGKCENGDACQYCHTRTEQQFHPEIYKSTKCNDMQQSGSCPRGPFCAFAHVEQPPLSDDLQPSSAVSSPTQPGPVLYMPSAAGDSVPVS
# B1: chr4:113382420:113382521:+|3pUTR|ENSG00000145362|msi1|FALSE|bound_elsewhere (ssRNA)
# RNA: GGGAGUUCUACAGUCCGACGAUCUCUUCAGGUCUUUAGAUCUUGGACAAGUUGGCAGGGUAUUUUAAAAGCUAUAACUACUGUAGUUUUCCAGUUUUCAUUGCUGCUUUAGCAAACCACGCUGUCUUACAGUGGUACUUUCUUCAACAGAGGAUUGAGCAUCA
# B2: chr2:171482635:171482736:+|3pUTR|ENSG00000115827|unk|FALSE|unique (ssRNA)
# RNA: GGGAGUUCUACAGUCCGACGAUCCAAGAGUGUUUCAGAAUAGGAUGUCUUAAGACUUCAGUCAUGUCAGAGAUUUUUUUUUUUAGGUGAUUAUUGAGUUUCUCCUUCUCCUUUAAGUCAUCACCUUCCUUUUAUGAAAUGAUACAACAGAGGAUUGAGCAUCA
# B3: chr9:104535772:104536723:-|CDS|ENSG00000204246|control|control|control (ssRNA)
# RNA: GGGAGUUCUACAGUCCGACGAUCGACAAGCUCAUUUCUCUGUUUUAUGGGGUAGUGACACCCAUGCUGAAUCCUAUACUCUAUAGCUUGAGAAAUAAGGAUGUAAAAGCUGCUGUAAAAUAUUUGCUGAACAAAAAACCAAUUCAACAGAGGAUUGAGCAUCA
# B4: chr8:23842113:23842214:-|3pUTR|ENSG00000159167|msi1|FALSE|unique (ssRNA)
# RNA: GGGAGUUCUACAGUCCGACGAUCACUUUAGACAUUUUUGUGCCAUUAUAUUUGCAUUAUGUAUUUAUAAUUUAAAUGAUAUUUAGGUUUUUGGCUGAGUACUGGAAUAAACAGUGAGCAUAUCUGGUAUAUGUCAUUAUUUAUCAACAGAGGAUUGAGCAUCA
# B5: ENSG00000112936:stop:overlap|stop_codon|ENSG00000112936|stop_codon|NA|stop_codon (ssRNA)
# RNA: GGGAGUUCUACAGUCCGACGAUCGAUGCAGAGGGCAGAGCAUCUCUGUCACCAGCAUAAGGCCUUGUGCUGCGGAAACCCAGUAGGCUCCUGGAGGCCCUGGUCAGCUUGCUUGGAAUCCAGCAGGCAGCUGGGGCUGAGUGACAACAGAGGAUUGAGCAUCA
# B6: ENSG00000170312:stop:overlap|stop_codon|ENSG00000170312|stop_codon|NA|stop_codon (ssRNA)
# RNA: GGGAGUUCUACAGUCCGACGAUCGCAAAAUGGCACUGAAUCAUCCAUAUUUUAAUGAUUUGGACAAUCAGAUUAAGAAGAUGUAGCUUUCUGACAAAAAGUUUCCAUAUGUUAUAUCAACAGAUAGUUGUGUUUUUAUUGUUACAACAGAGGAUUGAGCAUCA
# B7: chr2:69942770:69942871:+|3pUTR|ENSG00000059728|unk|FALSE|unique (ssRNA)
# RNA: GGGAGUUCUACAGUCCGACGAUCUGUUUCCAGAUGUUUCUUUAUGUAAAUAUGACGCCAAUGUAAAUCCUGUGUCAAGAUCAUAGAGAAUGGUGCUUUUUACUACAGUUAGCACAUGCAUUUUUAGAAACUACUACAUGUUUUCAACAGAGGAUUGAGCAUCA
# B8: ENSG00000114439:stop:overlap|stop_codon|ENSG00000114439|stop_codon|NA|stop_codon (ssRNA)
# RNA: GGGAGUUCUACAGUCCGACGAUCUUCAUUGUAAAACAUUGUGCUUUACCUACUACCCUAGCCUUGUCUUUACCGAGGGAUGCUAGUGAGUCCAAGUGGUGGAAAAUAUAGACUGCAAACAAGUGCUUGUUGCCCCACACGGCCCAACAGAGGAUUGAGCAUCA
# B9: ENSG00000117906:stop:overlap|stop_codon|ENSG00000117906|stop_codon|NA|stop_codon (ssRNA)
# RNA: GGGAGUUCUACAGUCCGACGAUCAGUCCUUUAGGAAGCAUCAAUGUGGAGGUUUGGGGCUCCAUCCUCAGAGCCAGUCUGCUUAGCUUCACAUUUAGCUCCAGCACUUCACGGUUGUGUAACUUUGGCUUCACUUAAAGGACACAACAGAGGAUUGAGCAUCA
# B10: chr12:104348774:104348848:+|3pUTR|ENSG00000198431|msi1_unk|total|mutant (ssRNA)
# RNA: GGGAGUUCUACAGUCCGACGAUCCGUUGUCAAGUUUUCCCGGGUUGAAUUUUUUUCUUUUUUCUCCAUGGUGUUAAUGAUAUCCGAGAUGAAAAACGUCCGCAGUUGAUUUUUGUCCAAAAGCAAGUCAUGGCCCGAGUAUCCCAACAGAGGAUUGAGCAUCA
# B11: chr10:62094764:62094865:+|3pUTR|ENSG00000150347|msi1|FALSE|unique (ssRNA)
# RNA: GGGAGUUCUACAGUCCGACGAUCGAUGAACUCCCCAACCCACUGUGCCCCUCCCGCAACACUACCAGUAGACUUUAGAACCAUAGUUAACUAAGUCUUUUACCUCUGAGAUACUUAAUUCUGGGAAAAUUGGUGACAAUUUUCCAACAGAGGAUUGAGCAUCA
# B12: chr2:99394746:99394872:+|CDS|ENSG00000158417|unk|FALSE|unique (ssRNA)
# RNA: GGGAGUUCUACAGUCCGACGAUCGAUGUGAGAAUUGAACGAGAUGCACAAGAAAUGGCUGAUAGUUUAGGAGUUAGAAUUUUUAGUGCAGAAAUUAUUUAUCAUUUAUUUGAUGCCUUUACAAAAUAUAGACAAGACUACAAGCAACAGAGGAUUGAGCAUCA
# B13: chrX:115010634:115010735:-|CDS|ENSG00000123496|msi1|FALSE|unique (ssRNA)
# RNA: GGGAGUUCUACAGUCCGACGAUCUGGAUCAUCAGAGAACAAGCCUAUCAGAUCCAGUUAUUUCACUUUUCAGCUUCAAAAUAUAGGUGAUGUAAACCAACAAACAACUUCAAAUUCAUUGUUUCUAGUUUAGGCCAUUUACAACAACAGAGGAUUGAGCAUCA
# B14: chr1:42278343:42278454:-|CDS|ENSG00000198815|unk|FALSE|bound_elsewhere (ssRNA)
# RNA: GGGAGUUCUACAGUCCGACGAUCAAAAAGAAAAUGACUUUAAGUGAAAUUUAUCAGUGGAUUUGUGAUAACUUCCCAUAUUAUAGAGAGGCUGGCAGUGGUUGGAAGGUAAGGAUUUUAUUUAAAUUAUUACUUUUAUGAAGUCAACAGAGGAUUGAGCAUCA
# B15: chr12:95514132:95514176:+|3pUTR|ENSG00000111142|msi1_unk|FALSE|overlapping (ssRNA)
# RNA: GGGAGUUCUACAGUCCGACGAUCCUUUUAAAUGCUAACUGUUUUUCCCCUUCCUGUCUAGGAAAAUGCUAUAAAGCUCAAAUUAGUUAGGAAUGACUUAUACGUUUUGUUUUGAAUACCUAAGAGAUACUUUUUGGAUAUUUACAACAGAGGAUUGAGCAUCA
# B16: chr18:68676332:68676434:-|3pUTR|ENSG00000166479|msi1_unk|FALSE|overlapping (ssRNA)
# RNA: GGGAGUUCUACAGUCCGACGAUCAUCAAGAUUAUGAGGUUAAAAAUAAUGUGGUUUUAUAUAGCAUAGUGGUUUUAUUUUGUUAGUUAUUUUUAAAGGAGAAGAAAUGUUACUUUUUAACUUUAUACUCAGUUGCAUUAUCAUCAACAGAGGAUUGAGCAUCA
# B17: chr18:54155150:54155251:-|3pUTR|ENSG00000134046|unk|FALSE|unique (ssRNA)
# RNA: GGGAGUUCUACAGUCCGACGAUCUUUCCACUGGCUUUUGCCUGUAAGAAAAAAAAUGUACCCGAGCACAUAGAGCUUUUUAAUAGCACUAACCAAUGCCUUUUUAGAUGUAUUUUUGAUGUAUAUAUCUAUUAUUCAAAAAAUCAACAGAGGAUUGAGCAUCA
# B18: chr3:98797553:98797658:-|3pUTR|ENSG00000057019|msi1|FALSE|unique (ssRNA)
# RNA: GGGAGUUCUACAGUCCGACGAUCAUUUCAUUCAUUGAAGAAUCAAUACAUAUUUUGUUUCAAAAUGUUUGAAACAAAAGACAUAGAUGGUAGACUUUUAUUAAAACAUAUAUGGAUGUGGAAAGCACAUAUAUUAAUGCAGUCCAACAGAGGAUUGAGCAUCA
# B19: chr22:49888080:49888186:+|3pUTR|ENSG00000100426|unk|FALSE|unique (ssRNA)
# RNA: GGGAGUUCUACAGUCCGACGAUCUGGCUUAUUAACAGGGAAGAAGCUUGUUAUAUUCCAGUUGUAAGAAUAGCCUUAGUGUUUAGAUUUUUUUAUGAUAGGGAAGAUGCGGCCAUCACUGGGAUAUUUUCAAAUCCCAAGGACCAACAGAGGAUUGAGCAUCA
# B20: chr15:100649042:100649144:+|3pUTR|ENSG00000183475|unk|FALSE|unique (ssRNA)
# RNA: GGGAGUUCUACAGUCCGACGAUCUACCUCUGCUUUUCUUUUGCUGUGCUCUUGUUUUUAACUUAUUUUUUUUUUAACAACUGUAGUACACUACCCUGAGACACUGCAUCUCGAUUUCUAUCUCUAGUUAGAGUUGUACUUUUACAACAGAGGAUUGAGCAUCA
# B21: chr4:65323451:65323552:-|3pUTR|ENSG00000145242|msi1|FALSE|unique (ssRNA)
# RNA: GGGAGUUCUACAGUCCGACGAUCAUCAAGAAAAAGUACAAUACAGGGUGUAUAUUUAUUUUUUGUGUUAUAAAGUUUACUUUUAGUUGCUCUUCUAGAGAUUAUUAGGUAAUAAAUGUGUAUAUACUGUAUAAUUUGCAAUAUCAACAGAGGAUUGAGCAUCA
# B22: chr18:55223968:55224079:-|3pUTR|ENSG00000196628|unk|FALSE|unique (ssRNA)
# RNA: GGGAGUUCUACAGUCCGACGAUCUAUAAAGCUUUGUUUGUCUAGUGCUCUUUUGCUAUAAAAUAGACUGUAGUACACCCUAGUAGGAAAAAAAAAAAACUAAAUUUAAAAAUAAAAAAUAUAUUUGGCUUAUUUUUCGCAGGACAACAGAGGAUUGAGCAUCA
# B23: chr16:21983864:21984660:-|three_prime_utr|ENSG00000155714|control|control|control (ssRNA)
# RNA: GGGAGUUCUACAGUCCGACGAUCAAAGAAAAUUGAGCUGGCAAAAGAUGAAUCUUUCACAAGCAGUGAUGAUAAUGAAAAUGUAGAUUUAGAUAAAAGACUUCAAUAUUAUAGAUAUCCGUGGUCAACUGUGCAUCACCCUGCCAACAGAGGAUUGAGCAUCA
# Biological target: T1, UNK ZnF1-6 (called full-length)
# Assay: nsRBNS (natural sequence RNA bind-n-seq); RBNS binding buffer (assumed for nsRBNS): 25 mM Tris pH 7.5, 150 mM KCl, 3 mM MgCl2, 0.01% Triton X-100, 500 ug/ml BSA, 20 U/ml SUPERase-In, 4 C; UNK is unkempt and MSI1 is Musashi-1; names of the RNAs are library labels; protein concentration not given here; high values mean tight binding
row,Binder,binding signal [enrichment R]
1,B1,0.392
2,B2,1.03
3,B3,0.451
4,B4,3.25
5,B5,0.329
6,B6,0.706
7,B7,0.538
8,B8,0.604
9,B9,0.657
10,B10,0.359
11,B11,3.7
12,B12,15.9
13,B13,0.759
14,B14,3.38
15,B15,2.63
16,B16,48.4
17,B17,5.14
18,B18,1.11
19,B19,11.3
20,B20,5.29
21,B21,3.94
22,B22,39.5
23,B23,2.22

# Source: PMC12136788
